Test [1] deals with T1, Serine/threonine-protein kinase 3 (Homo sapiens) (UniProt Q13188).
T1 sequence (whole entry): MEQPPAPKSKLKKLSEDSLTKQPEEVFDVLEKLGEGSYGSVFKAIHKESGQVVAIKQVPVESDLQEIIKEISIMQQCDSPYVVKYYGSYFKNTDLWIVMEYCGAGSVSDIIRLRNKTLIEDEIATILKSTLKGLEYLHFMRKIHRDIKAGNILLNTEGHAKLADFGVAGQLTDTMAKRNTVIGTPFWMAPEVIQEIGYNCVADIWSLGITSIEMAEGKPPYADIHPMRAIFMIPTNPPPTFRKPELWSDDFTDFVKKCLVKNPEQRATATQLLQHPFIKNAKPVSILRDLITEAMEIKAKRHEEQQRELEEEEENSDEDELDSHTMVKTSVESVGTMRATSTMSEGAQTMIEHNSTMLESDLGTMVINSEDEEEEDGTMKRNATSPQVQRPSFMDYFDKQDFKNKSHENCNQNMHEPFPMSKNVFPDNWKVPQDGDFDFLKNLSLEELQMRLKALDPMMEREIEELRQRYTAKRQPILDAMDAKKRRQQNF
As to conditions: at 1 µM.

Test [2] addresses T1, Serine/threonine-protein kinase 3 (Homo sapiens). Conditions: at 10 µM.
The target in test [3] is Serine/threonine-protein kinase 24 (Homo sapiens) (UniProt Q9Y6E0). Conditions: at 1 µM.
Sequence of Serine/threonine-protein kinase 24 (Homo sapiens) (Q9Y6E0 whole entry, looked up): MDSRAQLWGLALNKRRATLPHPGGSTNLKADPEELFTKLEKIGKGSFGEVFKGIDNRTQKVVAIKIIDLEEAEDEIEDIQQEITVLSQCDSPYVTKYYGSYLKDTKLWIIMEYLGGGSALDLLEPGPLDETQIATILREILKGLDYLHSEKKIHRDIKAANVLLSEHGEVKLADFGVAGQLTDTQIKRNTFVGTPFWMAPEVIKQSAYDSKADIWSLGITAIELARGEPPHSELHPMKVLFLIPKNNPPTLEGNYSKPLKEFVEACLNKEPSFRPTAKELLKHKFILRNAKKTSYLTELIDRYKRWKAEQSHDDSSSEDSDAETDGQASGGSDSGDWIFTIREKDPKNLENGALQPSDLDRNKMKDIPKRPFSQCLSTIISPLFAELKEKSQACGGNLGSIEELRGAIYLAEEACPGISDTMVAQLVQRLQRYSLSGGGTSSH
Test [4] shares this target. As to conditions: at 10 µM.
Test [5] addresses T2, Tyrosine-protein kinase Mer (Homo sapiens) (UniProt Q12866).
T2 sequence (whole entry): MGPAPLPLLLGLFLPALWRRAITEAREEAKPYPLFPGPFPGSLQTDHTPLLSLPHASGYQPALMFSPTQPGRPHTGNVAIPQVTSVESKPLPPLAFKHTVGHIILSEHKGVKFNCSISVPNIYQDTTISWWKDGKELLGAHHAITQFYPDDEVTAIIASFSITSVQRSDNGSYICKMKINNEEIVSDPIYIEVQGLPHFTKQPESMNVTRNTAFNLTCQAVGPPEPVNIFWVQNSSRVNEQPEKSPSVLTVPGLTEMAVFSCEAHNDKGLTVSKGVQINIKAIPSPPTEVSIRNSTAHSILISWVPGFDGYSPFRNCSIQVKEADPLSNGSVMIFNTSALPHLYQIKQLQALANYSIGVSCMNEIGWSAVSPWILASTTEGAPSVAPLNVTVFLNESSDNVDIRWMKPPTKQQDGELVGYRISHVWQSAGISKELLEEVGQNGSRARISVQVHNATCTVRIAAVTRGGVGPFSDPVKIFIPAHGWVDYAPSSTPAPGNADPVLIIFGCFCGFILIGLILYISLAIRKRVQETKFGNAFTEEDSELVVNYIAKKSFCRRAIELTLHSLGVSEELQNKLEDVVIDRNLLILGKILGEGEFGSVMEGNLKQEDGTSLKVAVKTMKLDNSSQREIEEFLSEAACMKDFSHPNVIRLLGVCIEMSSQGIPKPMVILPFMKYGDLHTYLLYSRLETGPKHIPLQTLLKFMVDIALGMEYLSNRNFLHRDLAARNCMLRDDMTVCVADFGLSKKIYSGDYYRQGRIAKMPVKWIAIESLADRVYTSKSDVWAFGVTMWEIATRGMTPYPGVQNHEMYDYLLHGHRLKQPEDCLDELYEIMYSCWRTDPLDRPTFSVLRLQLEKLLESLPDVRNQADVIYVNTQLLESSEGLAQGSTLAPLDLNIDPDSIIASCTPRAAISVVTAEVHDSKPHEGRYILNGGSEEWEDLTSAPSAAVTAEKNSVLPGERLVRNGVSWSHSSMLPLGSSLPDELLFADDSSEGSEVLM
Conditions: at 1 µM.

Test [6] has as its target T2, Tyrosine-protein kinase Mer (Homo sapiens). Conditions: at 10 µM.
For test [7], the target named is Hepatocyte growth factor receptor (Homo sapiens) (UniProt P08581). As to conditions: at 1 µM.
Sequence of Hepatocyte growth factor receptor (Homo sapiens) (P08581 whole entry): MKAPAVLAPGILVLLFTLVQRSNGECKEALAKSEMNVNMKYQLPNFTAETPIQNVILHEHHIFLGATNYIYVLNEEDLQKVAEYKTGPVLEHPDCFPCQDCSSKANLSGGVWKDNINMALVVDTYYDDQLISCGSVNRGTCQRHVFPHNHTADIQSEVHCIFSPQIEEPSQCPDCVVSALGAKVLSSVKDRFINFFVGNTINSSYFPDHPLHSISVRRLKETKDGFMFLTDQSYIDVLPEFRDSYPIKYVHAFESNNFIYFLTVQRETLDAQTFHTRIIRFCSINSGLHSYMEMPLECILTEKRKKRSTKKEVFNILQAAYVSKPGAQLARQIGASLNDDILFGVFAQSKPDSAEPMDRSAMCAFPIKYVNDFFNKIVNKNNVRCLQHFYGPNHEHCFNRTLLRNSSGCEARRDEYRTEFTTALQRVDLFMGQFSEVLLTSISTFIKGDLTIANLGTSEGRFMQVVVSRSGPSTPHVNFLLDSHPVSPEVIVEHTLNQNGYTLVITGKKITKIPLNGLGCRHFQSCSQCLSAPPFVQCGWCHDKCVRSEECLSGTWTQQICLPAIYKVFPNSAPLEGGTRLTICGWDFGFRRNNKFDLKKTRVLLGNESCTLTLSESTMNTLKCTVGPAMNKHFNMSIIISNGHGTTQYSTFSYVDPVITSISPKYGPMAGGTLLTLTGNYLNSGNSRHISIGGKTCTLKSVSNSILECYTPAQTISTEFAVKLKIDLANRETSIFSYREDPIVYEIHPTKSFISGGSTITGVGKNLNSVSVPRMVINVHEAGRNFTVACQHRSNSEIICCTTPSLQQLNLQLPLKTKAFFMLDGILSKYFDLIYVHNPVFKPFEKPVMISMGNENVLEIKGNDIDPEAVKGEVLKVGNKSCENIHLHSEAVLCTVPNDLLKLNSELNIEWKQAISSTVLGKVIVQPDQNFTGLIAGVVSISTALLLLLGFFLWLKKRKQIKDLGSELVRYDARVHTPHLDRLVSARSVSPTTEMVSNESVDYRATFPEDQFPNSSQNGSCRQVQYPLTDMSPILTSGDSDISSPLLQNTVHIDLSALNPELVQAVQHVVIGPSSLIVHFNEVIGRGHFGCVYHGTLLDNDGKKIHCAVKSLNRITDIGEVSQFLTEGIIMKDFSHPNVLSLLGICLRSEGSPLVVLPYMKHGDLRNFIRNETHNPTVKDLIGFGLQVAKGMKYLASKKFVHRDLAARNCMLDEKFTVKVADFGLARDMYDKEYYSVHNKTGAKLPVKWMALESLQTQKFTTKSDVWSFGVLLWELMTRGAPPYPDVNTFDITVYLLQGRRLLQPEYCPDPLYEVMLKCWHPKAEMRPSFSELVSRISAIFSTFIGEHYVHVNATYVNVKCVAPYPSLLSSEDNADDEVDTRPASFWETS
The target is the same in test [8]. Conditions: at 10 µM.
The target in test [9] is MAP kinase-interacting serine/threonine-protein kinase 2 (Homo sapiens) (UniProt Q9HBH9). As to conditions: at 1 µM.
Sequence of MAP kinase-interacting serine/threonine-protein kinase 2 (Homo sapiens) (Q9HBH9 whole entry, looked up): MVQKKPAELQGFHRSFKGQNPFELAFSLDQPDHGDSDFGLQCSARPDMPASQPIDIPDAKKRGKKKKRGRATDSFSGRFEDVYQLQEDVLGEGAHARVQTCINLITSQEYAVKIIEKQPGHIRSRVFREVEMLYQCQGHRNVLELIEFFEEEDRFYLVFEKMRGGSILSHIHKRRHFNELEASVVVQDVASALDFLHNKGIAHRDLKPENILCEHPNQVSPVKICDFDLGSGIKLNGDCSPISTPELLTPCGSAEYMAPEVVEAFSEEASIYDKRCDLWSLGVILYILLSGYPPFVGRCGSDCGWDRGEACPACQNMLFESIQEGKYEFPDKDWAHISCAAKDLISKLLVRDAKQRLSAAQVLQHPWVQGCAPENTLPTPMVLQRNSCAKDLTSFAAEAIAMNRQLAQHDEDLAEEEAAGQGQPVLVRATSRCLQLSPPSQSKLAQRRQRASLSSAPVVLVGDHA
Test [10] shares this target. As to conditions: at 10 µM.

Structures are written as SMILES.

Consider 29 compounds from ChEMBL document CHEMBL2218924, “A broad activity screen in support of a chemogenomic map for kinase signalling research and drug discovery” (Biochem J, 2013).

What is called residual activity is the signal under treatment as a percentage of the control signal.

As for `O=C1Nc2ccc(Cl)cc2/C1=C/c1cc(Cl)c(O)c(Cl)c1`, the residual activity in test [1] came to 49%; in test [2] it was 2%; in test [3] it was 56%; in [4] it was 50%; in [5], 92%; in test [6] it was 58%. Further, the residual activity in test [7] stood at 87%; in [8] it was 79%; in test [9], 90%; in test [10] it was 61%.

Regarding `O=C(NC(NC(=S)Nc1ccc(F)c([N+](=O)[O-])c1)C(Cl)(Cl)Cl)C(c1ccccc1)c1ccccc1` (stereo not drawn), the residual activity in test [1] worked out at 98%; in test [2] it was 71%; in [3], 86%; in test [4], 82%.

On to `CC(C)c1nn(-c2c(Cl)cccc2Cl)c2nc(Cc3ccc(OCCO)cc3)[nH]c(=O)c12`, for which the residual activity was determined as 109% in [1]; 78% in [2]; 23% in test [3]; 2% in test [4]; 98% in test [5]; 75% in test [6]. Moreover, the residual activity in [7] was determined as 146%; in [8], 75%; in [9], 103%; in test [10], 102%.

Turning to `O=C1NC(=O)C(c2cn(CCCO)c3ncccc23)=C1c1cnccn1`, the residual activity was 92% in [1]; 91% in test [2]; 73% in test [3]; 57% in test [4]; 89% in [5]; 86% in test [6]. Also, the residual activity was found to be 76% in test [9] and 67% in [10].

For the compound `Cn1c2ccccc2c2c3c(c4c5ccccc5n(CCC#N)c4c21)CNC3=O`, the residual activity in test [1] came out at 2%; in [2], 2%; in test [3], 47%; in [4], 57%; in test [7], 107%; in test [8] it was 106%. Further, the residual activity in test [9] and in test [10] was 10% throughout.

Turning to `CCOC(=O)c1c(C)[nH]c(/C=C2\C(=O)Nc3ccccc32)c1C`, the residual activity in [1] was determined as 85%; in [2], 72%; in [3], 97%; in test [4], 88%; in test [5], 16%; in test [6], 3%.

As for `CCCCc1c(-c2ccc(O)cc2)[nH]c2nccnc12`, the residual activity in test [1] is 86%; in test [2] it was 45%; in test [3], 68%; in test [4] it was 38%; in test [5], 73%; in test [6] it was 71%. Also, the figures for the residual activity in [9] and in [10] were 86% and 76%, respectively.

Consider `Nc1nc(Nc2ccc(S(N)(=O)=O)cc2)nn1C(=O)c1c(F)cccc1F`, for which the residual activity in [1] stood at 34%; in test [2], 4%; in test [3], 61%; in [4] it was 6%; in [6] it was 1%; in test [7], 45%. Further, the results for the residual activity in [8], in test [9] and in test [10] were 10%, 95% and 66%, respectively.

Turning to `O=C1Cc2c([nH]c3ccc(Br)cc23)-c2ccccc2N1`, the residual activity came to 87% in [1]; 28% in [2]; 65% in test [3]; 40% in test [4]; 78% in test [5]; 28% in test [6]. In addition, the figures for the residual activity in [9] and in test [10] were 90% and 39%, respectively.

On to `Nc1ncnc2c1c(-c1ccc(Oc3ccccc3)cc1)cn2C1CCCC1`, for which the residual activity amounted to 91% in [1]; 11% in [2]; 56% in [3]; 52% in test [4]; 102% in test [5]; 52% in [6]. Besides, the residual activity in test [7] was 72%; in [8] it was 34%; in [9], 75%; in test [10], 24%.

Regarding `Oc1cccc(-c2nc(N3CCOCC3)c3oc4ncccc4c3n2)c1`, the residual activity in test [3] was determined as 75%; in test [4], 74%; in [6], 93%; in test [7], 121%; in [8] it was 133%.

For `COc1ccc(COc2ccc(Cc3cnc(N)nc3N)cc2OC)cc1`, the residual activity in test [3] worked out at 61%; in test [4], 65%; in test [7], 109%; in test [8], 129%; in [9], 108%; in [10] it was 100%.

As for `CN([C@@H](Cc1ccc(OS(=O)(=O)c2cccc3cnccc23)cc1)C(=O)N1CCN(c2ccccc2)CC1)S(=O)(=O)c1cccc2cnccc12`, the residual activity in test [1] worked out at 99%; in test [7] it was 85%; in test [8], 114%.

Take `NCCNc1ncc(C(N)=O)c(Nc2cccc(C(F)(F)F)c2)n1`: the residual activity in test [2] was 77%; in test [4], 63%; in test [5] it was 80%; in [6], 26%.

For `COc1ccc(-c2cnc3c(-c4ccsc4)cnn3c2)cc1`, the residual activity in test [3] was found to be 67%; in test [4] it was 81%; in test [9] it was 95%; in test [10], 87%.

In the case of `O=c1c(-c2ccc(F)cc2)c(-c2ccncc2)[nH]n1-c1ccc(Cl)cc1`, the residual activity in test [4] is 79%; in [7], 67%; in [8], 28%.

Take `CC(C)N(CCC(=O)c1ccc2ccccc2c1)Cc1ccccc1`: the residual activity was found to be 62% in test [3], 72% in test [4], 79% in test [8] and 87% in test [10].

Regarding `O=C(O)/C=C/c1cc(Br)c(Br)c(Br)c1Br`, the residual activity in test [3] turned out to be 105%; in [4] it was 85%; in test [5] it was 104%; in test [6], 94%; in test [7] it was 93%; in test [8] it was 84%. For the same compound, the residual activity in test [9] is 74%.

Take `O=C(Nc1ccc(Cl)cc1)c1ccccc1NCc1ccncc1`: the residual activity worked out at 72% in test [3], 77% in test [4], 101% in test [5] and 99% in test [6].

As for `O=C1Nc2ccccc2/C1=C\c1c(Cl)[nH]c2ccccc12`, the residual activity was 83% in [3]; 67% in [4]; 77% in test [5]; 21% in test [6]; 121% in [7]; 40% in test [8]. In addition, in test [10], the residual activity is 70%.

As to `O=c1cc(N2CCOCC2)oc2c(-c3ccccc3)cccc12`, the residual activity in test [3] turned out to be 59%; in test [4] it was 55%.

`O=C1C(Cl)=C(N2C(=O)CCC2=O)C(=O)c2ccccc21`: the residual activity in test [2] was 83%; in [3], 78%; in test [4] it was 79%; in test [5] it was 90%; in [6], 92%; in [8], 95%. The residual activity came out at 102% in test [9] and 94% in test [10].

As to `NC(=O)Nc1sc(-c2ccc(F)cc2)cc1C(N)=O`, the residual activity in test [3] is 38%; in test [4], 6%; in test [5], 54%; in test [6], 9%; in test [9], 72%; in [10], 24%.

For `CCCCc1c(-c2ccc(OC)cc2)[nH]c2nccnc12`, the residual activity was found to be 68% in test [2]; 70% in test [3]; 60% in test [4]; 68% in test [5]; 80% in [6]; 118% in test [7].

In the case of `c1ccc(-c2cnc(Nc3ccc(OCCN4CCCC4)cc3)s2)cc1`, the residual activity in [1] amounted to 109%; in [3] it was 67%; in [4], 80%; in test [5], 81%; in [6] it was 17%; in [7], 78%. Further, the residual activity in test [8] stood at 44%; in [9] it was 21%; in test [10], 7%.

As for `CC(C)(C)n1nc(Cc2cccc3ccccc23)c2c(N)ncnc21`, the residual activity was determined as 91% in [1]; 29% in [2]; 32% in test [4]; 128% in [7]; 73% in test [8]; 113% in test [9]. Also, the residual activity in test [10] was 98%.

`Cc1cc(C)c(/C=C2\C(=O)Nc3ccccc32)[nH]1`: the residual activity is 72% in test [4]; 4% in test [5]; 2% in [6]; 101% in [7]; 98% in [8].

In the case of `Fc1ccc(-c2nc3n(c2-c2ccncc2)CCS3)cc1`, the residual activity in [1] stood at 99%; in [3] it was 99%; in test [4] it was 89%; in [7], 130%; in test [8], 100%.

In the case of `NC(=O)c1ccc(-c2nc(-c3ccc4c(c3)OCCO4)c(-c3ccccn3)[nH]2)cc1`, the figures for the residual activity in test [3] and in test [4] were 91% and 82%, respectively.
